Compounds without any hit were thinned out: in the full panel of roughly 83,000, 20% have a hit.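 Values shown are percent growth following 48 h exposure of cells in 96-well plates to a single concentration of compound; below 10 was considered active.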 Unmarked numbers belong to inactive results. Activity calls are given as the source filed them.
system: HL-60(TB) leukemia; assay: NCI-60 one-dose screen, 48 h (100 = growth as untreated, 0 = no growth, -100 = all killed); conditions: 10 µM unless noted

| Compound | growth |
| --- | --- |
| CCCCCCCCCCCC[n+]1ccc(CCCCCCCCC)cc1 | -53.3% (active) |
| COc1cc(/C=C/C(=O)c2cc(OC)c(OC)c(OC)c2)ccc1Oc1nc2c(c(=O)n(C)c(=O)n2C)n1C | -13.1% (active) |
| CN1CCN(CCCNC(=O)c2c3c(n4ccccc24)C(=O)c2ncccc2C3=O)CC1 | -25.4% (active) |
| CCCCc1n(Cc2ccc3ccccc3n2)cc[n+]1Cc1ccc2ccccc2c1 | -46.1% (active) |
| Cc1ccccc1NC(=O)NC(CC(N)=O)c1ccc2c(c1)nc(-c1cccc(Oc3ccc(C(C)(C)C)cc3)c1)n2CCCN1CCCCC1C (configuration not stated) | -3.28% (active) |
| CCN(CC)CC(C)(C)C(=O)/C=C/c1ccccc1 | 26.2% |
| O=[N+]([O-])c1ccc(N=Nc2c(Cl)cc(O)cc2Cl)cc1 | -31.9% (active) |
| O=C1CC(C(F)(F)F)Cc2nc3ccc(Br)cc3cc21 (configuration not stated) | 89.8% |
| COc1ccc(C(C)c2cc(OC)c(OC)c(OC)c2)cc1 (configuration not stated) | -15.6% (active) |
| CN1CSC(=S)N(Cc2ccccc2)C1 | 79.8% |
| Cc1cc(C)nc(SC2=C(Nc3cccc(Cl)c3C)C(=O)N(Cc3ccccc3)C2=O)n1 | 10.4% [30 µM] |
| O=C(c1ccccc1)C(Br)[N+](=O)[O-] (configuration not stated) | 62.3% |
| O=C1/C(=C\c2ccc(Cl)cc2)CN(C(=O)c2ccccc2)C/C1=C\c1ccc(Cl)cc1 | 58% |
| O=c1c2c(=NCCN3CCCC3)cc3c(=O)n(CCCN4CCOCC4)c(=O)c4c(-c5ccc(CN6CCCC6)cc5)cc(c(O)n1CCCN1CCOCC1)c2c4-3 | -36.5% (active) |
| c1ccc(-c2oc(-c3ccccc3)c3ccccc23)cc1 | 109% |
| O=C1NC(=O)C(c2ccc(Cl)cc2Cl)N1 (configuration not stated) | 107% |
| COC(=O)CC[C@@H](C)[C@H]1CC[C@H]2C3CC[C@@H]4C[C@@H]5CC[C@]4(C)[C@@]3(O5)[C@H](Br)[C@@H](Br)[C@]12C (some centres not stated) | 81.2% |
| Cn1c2c(c3ccc(-c4ccn[nH]4)cc3c1=O)C(=O)c1ccccc1-2 | -17.7% (active) |
| O=C(CCc1nnc2sc(-c3cc(O)c(O)c(O)c3)nn12)c1nc2ccccc2[nH]1 | 100% |

| Compound | growth |
| --- | --- |
| O=[N+]([O-])c1ccc(N/N=C\c2ccccc2[N+](=O)[O-])nc1 | 109% |
| CC1=C(C(=O)/C=C/c2c[nH]c3ccccc23)C(c2ccccc2)NC(=S)N1 (configuration not stated) | 99.5% |
| CC(C)(C)CC(C)(C)Nc1c(-c2c(O)c3ccccc3oc2=O)nc2c(Cl)cc(C(F)(F)F)cn12 | 90.9% |
| CCCCCCc1cc2cc(-c3nc4ccccc4[nH]3)c(=Nc3ccccc3C)oc2cc1O | 12.2% |
| O=C1c2cc3c(cc2-c2c1c1cc(F)c(F)cc1c(=O)n2CCCn1ccnc1)OCO3 | -15.4% (active) |
| N#CC1=C(N)Oc2c(ccc3cccnc23)C1c1ccccc1 (configuration not stated) | 13.3% |
| COc1ccc(Cn2c(C(N)=O)cc3c2-c2nc(N)ncc2CCC3)cc1 | 121% |
| Cc1nc2cccc(NCc3ccc(C(=O)NO)cc3)c2c(=O)n1-c1ccccc1 | 27.2% |
| O=C1C(Cl)C(c2ccccc2Cl)N1n1cnnc1 (configuration not stated) | 109% |
| Cc1ccc(-c2cc(-c3cccnc3)[nH]c(=O)c2C#N)cc1 | 99% |
| Cc1ccc(-c2nnc(SCc3nc(N)nc(Nc4ccccc4F)n3)n2-c2ccccc2)cc1 | -21.3% (active) |
| COC(=O)[C@]12CC[C@@H](C)[C@H](C)[C@@H]1C1=CC[C@@H]3[C@@]4(C)CC(=O)[C@H](O)[C@@]5(C)COC(=C45)C[C@@]3(C)[C@]1(C)CC2 | -37.5% (active) |
| COc1ccc(Cl)cc1C(=O)Nc1nc2ccc(Cl)cc2s1 | 103% |
| COC(=O)[C@H](Cc1cn(C)cn1)NC(=O)[C@H](Cc1ccccc1)NC(=O)Nc1cc(C(F)(F)F)cc(C(F)(F)F)c1 | -67.9% [100 µM] (active) |
| CCCCCC(=C/c1ccccc1)/C=N/N=C(N)N | -30.2% (active) |
| CN[C@@H]1C[C@H]2O[C@@](C)([C@@H]1OC)n1c3ccccc3c3c4c(c5c6ccccc6n2c5c31)C(=O)N[C@H]4O | -40.8% (active) |
| COc1cccc(NC(=O)Nc2ccc(Oc3ncnc4[nH]c(C)c(C)c34)cc2)c1 | 88.4% |
| C=C1C(=O)O[C@H]2[C@H]1CC/C(COC(=O)NCc1ccc(Cn3c(=O)sn(CCCl)c3=O)cc1)=C\CC[C@@]1(C)O[C@@H]21 | -21.4% (active) |
